# Experimental data: the supplement of paper PMC10338343
# ± gives the standard deviation.
# Test system: MILI (PIWIL2) piRISC loaded with L1MC piRNA (26 nt)
# Assay: pre-steady-state target cleavage rate (min^-1); guide: L1MC piRNA 5'p-UAACUAAAUACUAUGCAAGCUGUAGG; MIWI and MILI are mouse PIWI proteins and EfPiwi is from a freshwater sponge; tags in brackets are library labels; higher = faster piRNA-guided slicing of the target
# Summary of the method: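 Cleave-'n-Seq used a transcribed, DNA-blocked target RNA library at 0.1 nM and active affinity-purified piRISC with one synthetic guide at 1 nM, with or without 500 nM GTSF1 partner protein, in HEPES–potassium acetate buffer at 33 °C for 0–8 or 0–960 min. Uncleaved targets were sequenced and normalised to depth and to weakly complementary targets, and three trials were pooled with k3 capped at 0.0001 min^-1. The pre-steady-state cleavage rate was estimated by a burst-and-steady-state fit.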
# [1] = auxiliary factor: 500 nM mouse GTSF1
# [2] = auxiliary factor: none (no GTSF1)
Sequence,pre-steady-state target cleavage rate [1],pre-steady-state target cleavage rate [2]
UCCUGGAUGACCUUGCAUAGUAUUUACUUA,0.0753 ± 0.027,–
UCCUGGAUGUCGAUGCAUAGUAUUUUCUUA,0.011 ± 0.006,–
UCCUCCUACAGCUUGCAAUGUAUUUAGUAA,0.0921 ± 0.012,–
UCCUGGAUGUGCAACCAUAGUAUUUAGUUA,0.0128 ± 0.0042,–
UCCUCCUACAGCUACGAUAGUAUUUAGAAA,0.13 ± 0.029,–
UCCUGGAUGUCGAACGUAACAAUUUAGUUA,–,< 0.0001
UCCUGCUACUCGUUGCAUAGUAUUUAGAAA,0.179 ± 0.032,–
UCCUGGAACAGCUUGCAUAGAAUUUAGAAA,0.0206 ± 0.0083,–
UCCUGGAUGUGCUAGCAUAGUAUUAAGUUA,0.0987 ± 0.014,–
UCCUGGAACAGCUUGCAAACUAUUUAGUUA,0.0282 ± 0.0064,–
UCCUGGAUGUGCUUGCAUACUAAUUAGUUA,0.00944 ± 0.0038,–
UCCUGGAUGUCCAUGCAAAGUAUUUAGUUA,0.0101 ± 0.0043,–
UCCUGGAUGUCGAACGUAUGUGUUUAGUUA,–,< 0.0001
UCCUGGAUGUCGAACGAUUCAAUUUAGUUA,–,< 0.0001
UCCUGGAUGUCGAAGCAUAGUAUUUAGUUU [g2:g16:cont:t1U],0.0307 ± 0.0082,0.00447 ± 0.0018
UCCUGGAUGUGCUUGCAUAGUAUUUAGUGUA,0.101 ± 0.015,0.00366 ± 0.0034
UCCUGCUACAGGUUGCAUAGUAUAUAGUUA,0.305 ± 0.036,0.00597 ± 0.0027
UCCUGGAUGUCGUUGUAUAGUAUUUAGUUA,0.151 ± 0.017,0.0105 ± 0.0023
UCCUGGAUGUCGAUGCAUAGUAAUUAGUUA,0.0524 ± 0.011,0.00499 ± 0.0021
UCCUGGAUCAGCUUGCUAUGUAUUUAGUUA,0.0176 ± 0.0068,0.00553 ± 0.0022
UCCUCCUACAGCUUGCAUAGUAUUUUGUUA,0.177 ± 0.023,0.0036 ± 0.0022
UCCUCCUACAGCUUGCUUAGUAUUUAGUAA,0.203 ± 0.017,0.0037 ± 0.0021
